Sampled rows, rich in hits. Any-hit rate of the full collection: about 6.1%.
D1 ag: Allosteric Agonists of the Human D1 Dopamine Receptor: qHTS; HEK293 T-REx D1 cells, calcium flux, agonist mode; activation, % at 2 µM; hit rate 1% among 360,000; D(1A) dopamine receptor (Homo sapiens), P21728; in the data active = activation above about 30%; also: 0% is about no effect
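Agonism was scored from calcium flux recorded over 180 s (1 read/s) after pintool compound addition, following a 10-cycle baseline. Cells were inducible force-coupled HEK293 TREx D1, plated overnight at 30 C and loaded with no-wash calcium dye.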
DRD3 agonist: qHTS of D3 Dopamine Receptor Agonist: qHTS; D(3) dopamine receptor (Homo sapiens), P35462; AID 652048, 2013; D3R DiscoveRx beta-arrestin cells, luminescence, 90 min; hit rate 0.58% among 410,000; max activation, %; in the data active = max activation above about 30%; also: 0% is about no effect
Target sequence (P35462 whole entry, looked up): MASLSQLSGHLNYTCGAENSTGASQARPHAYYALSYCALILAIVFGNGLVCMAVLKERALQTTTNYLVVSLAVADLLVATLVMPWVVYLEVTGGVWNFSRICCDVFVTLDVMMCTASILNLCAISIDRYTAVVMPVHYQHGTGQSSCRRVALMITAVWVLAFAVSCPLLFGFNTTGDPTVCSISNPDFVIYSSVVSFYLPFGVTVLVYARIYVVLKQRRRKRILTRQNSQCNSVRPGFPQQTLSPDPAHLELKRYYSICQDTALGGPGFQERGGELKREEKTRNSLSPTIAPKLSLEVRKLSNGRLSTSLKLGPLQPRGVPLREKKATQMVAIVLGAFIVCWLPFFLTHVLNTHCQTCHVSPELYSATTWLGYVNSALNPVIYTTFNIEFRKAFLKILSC
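Agonist mode: compounds and dopamine controls were applied to plated cells for 90 min at 37 degrees C after an overnight attachment at 1500 cells/well. Luminescent read-out followed 30 - 60 minutes at room temperature with DiscoveRx detection reagent.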
D1 potentiator: Potentiators of Human D1 Dopamine Receptor: qHTS | D(1A) dopamine receptor (Homo sapiens), P21728 | potentiation, % at 10 µM | hit rate 0.036% among 360,000 | HEK293 TREx D1 cells, calcium flux, dopamine EC20 potentiation; in the data active = potentiation above about 30%; also: 0% is about no effect
D1 antag: Antagonist of Human D 1 Dopamine Receptor: qHTS. D(1A) dopamine receptor (Homo sapiens), P21728. AID 504652, 2011. activity change, negative = inhibition, % at 10 µM. HEK293 TREx D1 cells, calcium flux, dopamine EC80; stronger effect = lower value. hit rate 3.2% among 360,000; in the data active = activity change below about -30%; also: % is scaled to controls: 0 for no effect and ±100 for the full control effect
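Tetracycline-induced HEK293 T-REx cells with force-coupled D1 receptor were loaded with a no-wash calcium dye. Compound was added after a 10 s baseline and read kinetically for 180 s; EC80 dopamine was then added and calcium flux followed another 180 s.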
DRD3 antagonist: qHTS of D3 Dopamine Receptor Antagonist: qHTS; D(3) dopamine receptor (Homo sapiens), P35462; D3R cells, DiscoveRx beta-arrestin luminescence, antagonist mode; stronger effect = lower value; max response, negative = inhibition, %; hit rate 2.5% among 360,000; AID 652054, 2013; in the data active = max response below about -50%; inconclusive = no clear call, values can overlap the other calls; also: % is scaled to controls: 0 for no effect and ±100 for the full control effect
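Cells plated overnight at 1500 cells/well, then exposed to library compounds with dopamine controls for 90 minutes at 37 degrees C. DiscoveRx reagent added for 30–60 minutes at room temperature; luminescence read, quantitative HTS format.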
Numbers without * were called inactive; u = inconclusive; x = no result given.

SMILES	D1 ag	DRD3 agonist	D1 potentiator	D1 antag	DRD3 antagonist
COc1ccc(-n2ncc(C(=O)N3CCN(c4cc(C)ccc4C)CC3)c2C2CCN(C(=O)OC(C)(C)C)CC2)cc1	1	7	-6	-31*	x
Cc1ccc(NC(=O)NC2CC(=O)N(c3ccc4c(c3)OCCO4)C2)c(C)c1 (stereo unspecified)	-1	-2	-4	-47*	-14
CC(=O)c1cc2c(cc1NC(=O)c1cnn(-c3ccc(C)cc3)c1-n1cccc1)OCO2	0	-8	0	-4	x
Cc1c(C)c2cccnc2c2ncccc12	4	-21	-6	-7	-103*
Cc1cccc(C(=O)N2CCC(Cc3ccccc3)CC2)c1[N+](=O)[O-]	1	3	-6	-36*	-1
C=C(C)c1cc2c(s1)c1cnn(Cc3ccccc3F)c(=O)c1n2C	10	x	18	32	x
Cc1ccc(SCCC(=O)Nc2ccc(Br)c(C)c2)cc1	10	3	-11	-33*	-6
CC(=O)N1CCc2c(sc(NC(=O)c3ccc([N+](=O)[O-])o3)c2C(N)=O)C1	x	-9	x	x	-91*
COc1ccc(SCC(=O)c2cc(C)c(OC(=S)N(C)C)c(C)c2)cc1	4	0	-3	-35*	-51*
O=C(CSC1=Nc2ccccc2N=C(c2ccc(F)cc2)C1)NCc1ccc(Cl)cc1	7	-2	0	2	x
Cc1oc2c(cc(NS(=O)(=O)c3ccc(Cl)cc3)c3ccccc32)c1C(=O)O	3	1	0	4	-11
CC1CCCCN1C/C=C/c1ccccc1[N+](=O)[O-] (stereo unspecified)	4	-21	-5	-10	-29
O=C(/C=C/c1cccs1)N1CCC2(CC1)Oc1ccc(Cl)cc1C(=O)C21CC(c2cccnc2)=NO1 (stereo unspecified)	4	37*	8	-25	80
CC(=O)Nc1c([N+](=O)[O-])cc2[nH]c(=O)[nH]c2c1[N+](=O)[O-]	5	-5	7	7	u
CC1(C)C[C@H](O)[C@]2(CO)[C@H](O)C[C@]3(C)C(=CCC4[C@@]5(C)CC[C@H](O)C(C)(C)C5CC[C@]43C)[C@@H]2C1 (stereo partly specified)	x	-7	x	x	-84*
O=C(O)c1ccc(CSc2nnc(SCc3ccccc3)s2)cc1	2	5	-5	-47*	3
CC(=O)c1cccc(NC(=O)c2c(N3CCCC3=O)c3cc(F)ccc3n2C)c1	0	-3	-2	-25	x
Cc1ccc(NC(=O)COc2coc(CN3c4ccccc4CC3C)cc2=O)c(C)c1 (stereo unspecified)	3	-4	-11	-14	u
Cc1cc(C)cc(OCC(=O)Nc2ccc(Cl)c(-c3nc4ncccc4o3)c2)c1	2	-9	-5	-6	x
CCOc1ccc(C2N(c3ccc(OC)cc3)C(=O)C3CCCN32)cc1OC (stereo unspecified)	1	-1	x	5	-12
CCOc1ccc(S(=O)(=O)NCc2ccc3c(c2)CCN3C(=O)c2ccc(C)cc2)cc1	0	9	-3	4	x
C[C@H]1CN([C@@H](C)CO)C(=O)c2c(c3ccccc3n2C)-c2ccccc2CO[C@H]1CN(C)Cc1cccc(F)c1	x	1	x	x	4
COc1ccc(C(CNC(=O)c2cccc(NC(=O)c3cccs3)c2)N2CCCC2)cc1 (stereo unspecified)	2	-18	-2	12	-82*

Bioassay records as filed in PubChem.
